# Calls of active or inactive are those of the source.
# Key:
# [1] = small molecules captured by biotinylated probe aFSTL3 – biochemical, small-molecule microarray, fluorescence 635/667, stem cell growth factor project, primary screen (AID 1064); conditions: higher = more signal;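 further: measures binding of the biotinylated anti-FSTL3 antibody to printed compounds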
# [2] = binders from COS7 lysate, DM2A8 probe, primary screen, torsin A project, cell lysate, small-molecule microarray, fluorescence 635/667 (AID 1065); conditions: higher = more signal, COS7 lysate expressing mutant human TOR1A
# [3] = small molecules captured by biotinylated probe aFGF2 – biochemical, small-molecule microarray, fluorescence 635/667, stem cell growth factor project, primary screen (AID 1067); conditions: higher = more signal;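 further: measures binding of biotinylated aFGF2 protein to printed compounds on slides; z-score merges feature fluorescence and signal-to-noise across triplicate slides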
# [4] = small molecules captured by biotinylated probe aFGF10 – biochemical, small-molecule microarray, fluorescence 635/667, stem cell growth factor project, primary screen (AID 1071); conditions: higher = more signal;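 further: score merges 667 nm spot intensity and signal to noise from triplicate slides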
# [5] = molecular target: Neurogenic locus notch homolog protein 2 (Homo sapiens) (UniProt Q04721); experiment: small molecules binding Notch2 protein – biochemical, small-molecule microarray, 635 nm fluorescence, stem cell growth factors, primary screen (AID 1073); conditions: higher = more signal
# Sequence of Neurogenic locus notch homolog protein 2 (Homo sapiens) (Q04721 whole entry, looked up, canonical isoform): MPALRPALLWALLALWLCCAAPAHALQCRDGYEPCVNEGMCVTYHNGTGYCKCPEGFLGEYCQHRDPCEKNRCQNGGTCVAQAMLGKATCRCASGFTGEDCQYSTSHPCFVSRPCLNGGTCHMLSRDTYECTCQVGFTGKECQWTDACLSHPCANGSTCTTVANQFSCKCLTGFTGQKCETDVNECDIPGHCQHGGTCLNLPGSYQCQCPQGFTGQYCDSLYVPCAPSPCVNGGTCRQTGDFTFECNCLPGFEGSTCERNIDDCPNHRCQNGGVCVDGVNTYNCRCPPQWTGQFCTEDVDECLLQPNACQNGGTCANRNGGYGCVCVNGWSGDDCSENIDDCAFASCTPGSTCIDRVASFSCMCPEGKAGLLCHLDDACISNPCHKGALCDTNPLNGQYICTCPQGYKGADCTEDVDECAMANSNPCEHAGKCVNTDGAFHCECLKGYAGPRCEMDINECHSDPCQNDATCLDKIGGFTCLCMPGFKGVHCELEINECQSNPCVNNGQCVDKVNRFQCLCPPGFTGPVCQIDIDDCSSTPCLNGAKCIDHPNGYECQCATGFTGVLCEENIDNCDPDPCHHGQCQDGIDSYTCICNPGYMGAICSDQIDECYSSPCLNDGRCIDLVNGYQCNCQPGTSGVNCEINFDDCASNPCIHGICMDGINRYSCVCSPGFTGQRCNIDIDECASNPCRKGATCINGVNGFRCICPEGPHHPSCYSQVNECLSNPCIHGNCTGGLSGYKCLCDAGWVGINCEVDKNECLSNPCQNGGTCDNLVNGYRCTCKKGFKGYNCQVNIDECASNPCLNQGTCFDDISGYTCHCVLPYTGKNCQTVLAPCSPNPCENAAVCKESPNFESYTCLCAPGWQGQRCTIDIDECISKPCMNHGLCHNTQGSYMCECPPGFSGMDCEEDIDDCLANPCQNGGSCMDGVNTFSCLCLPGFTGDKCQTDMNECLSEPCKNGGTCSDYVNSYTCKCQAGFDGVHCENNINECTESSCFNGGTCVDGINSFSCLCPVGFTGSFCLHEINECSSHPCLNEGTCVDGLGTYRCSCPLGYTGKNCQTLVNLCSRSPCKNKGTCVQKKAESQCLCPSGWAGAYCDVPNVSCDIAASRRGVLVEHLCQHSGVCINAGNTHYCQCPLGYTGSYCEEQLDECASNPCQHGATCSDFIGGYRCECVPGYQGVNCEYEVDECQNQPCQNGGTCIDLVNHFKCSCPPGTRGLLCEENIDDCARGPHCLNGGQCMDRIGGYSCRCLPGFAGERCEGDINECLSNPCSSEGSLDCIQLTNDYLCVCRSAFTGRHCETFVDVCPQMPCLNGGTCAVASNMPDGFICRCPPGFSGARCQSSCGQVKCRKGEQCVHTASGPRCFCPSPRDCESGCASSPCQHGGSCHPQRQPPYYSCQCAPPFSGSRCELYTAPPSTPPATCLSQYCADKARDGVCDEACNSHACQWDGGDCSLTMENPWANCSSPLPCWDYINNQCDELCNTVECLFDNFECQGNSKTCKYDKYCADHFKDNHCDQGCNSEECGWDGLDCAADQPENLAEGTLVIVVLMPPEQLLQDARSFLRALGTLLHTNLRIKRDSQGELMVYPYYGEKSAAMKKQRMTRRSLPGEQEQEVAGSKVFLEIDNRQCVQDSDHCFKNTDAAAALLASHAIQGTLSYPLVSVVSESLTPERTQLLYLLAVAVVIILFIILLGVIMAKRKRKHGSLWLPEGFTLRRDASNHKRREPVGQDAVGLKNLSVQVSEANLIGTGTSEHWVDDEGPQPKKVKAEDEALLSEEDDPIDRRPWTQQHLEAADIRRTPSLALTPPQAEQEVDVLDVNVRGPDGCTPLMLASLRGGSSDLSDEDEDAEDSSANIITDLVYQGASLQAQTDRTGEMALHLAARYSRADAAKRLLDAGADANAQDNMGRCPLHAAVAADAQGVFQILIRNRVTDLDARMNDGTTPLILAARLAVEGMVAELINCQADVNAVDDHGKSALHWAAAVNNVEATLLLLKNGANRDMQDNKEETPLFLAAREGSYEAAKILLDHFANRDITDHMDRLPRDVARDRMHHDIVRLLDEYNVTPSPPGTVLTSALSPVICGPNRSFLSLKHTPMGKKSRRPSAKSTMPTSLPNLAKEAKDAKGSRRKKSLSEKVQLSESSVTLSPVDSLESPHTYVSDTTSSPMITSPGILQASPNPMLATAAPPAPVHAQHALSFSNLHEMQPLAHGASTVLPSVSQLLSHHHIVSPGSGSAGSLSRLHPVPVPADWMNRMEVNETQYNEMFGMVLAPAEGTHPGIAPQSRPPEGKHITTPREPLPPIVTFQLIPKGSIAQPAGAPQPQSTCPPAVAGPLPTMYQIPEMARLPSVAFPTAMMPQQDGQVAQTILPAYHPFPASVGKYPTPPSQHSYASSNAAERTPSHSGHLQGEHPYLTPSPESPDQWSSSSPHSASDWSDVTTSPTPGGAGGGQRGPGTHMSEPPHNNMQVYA
# [6] = molecular target: Pro-neuregulin-1, membrane-bound isoform (Homo sapiens) (UniProt Q02297); experiment: small molecules binding neuregulin-1 protein – biochemical, small-molecule microarray, fluorescence 635/667, psychiatric disease protein project, primary screen (AID 1075); conditions: NRG1 binding, 635 nm fluorescence, higher = more signal;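 further: score combines 667 nm spot fluorescence with signal to noise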
# Sequence of Pro-neuregulin-1, membrane-bound isoform (Homo sapiens) (Q02297 whole entry, looked up, the tested form may be a part, canonical isoform): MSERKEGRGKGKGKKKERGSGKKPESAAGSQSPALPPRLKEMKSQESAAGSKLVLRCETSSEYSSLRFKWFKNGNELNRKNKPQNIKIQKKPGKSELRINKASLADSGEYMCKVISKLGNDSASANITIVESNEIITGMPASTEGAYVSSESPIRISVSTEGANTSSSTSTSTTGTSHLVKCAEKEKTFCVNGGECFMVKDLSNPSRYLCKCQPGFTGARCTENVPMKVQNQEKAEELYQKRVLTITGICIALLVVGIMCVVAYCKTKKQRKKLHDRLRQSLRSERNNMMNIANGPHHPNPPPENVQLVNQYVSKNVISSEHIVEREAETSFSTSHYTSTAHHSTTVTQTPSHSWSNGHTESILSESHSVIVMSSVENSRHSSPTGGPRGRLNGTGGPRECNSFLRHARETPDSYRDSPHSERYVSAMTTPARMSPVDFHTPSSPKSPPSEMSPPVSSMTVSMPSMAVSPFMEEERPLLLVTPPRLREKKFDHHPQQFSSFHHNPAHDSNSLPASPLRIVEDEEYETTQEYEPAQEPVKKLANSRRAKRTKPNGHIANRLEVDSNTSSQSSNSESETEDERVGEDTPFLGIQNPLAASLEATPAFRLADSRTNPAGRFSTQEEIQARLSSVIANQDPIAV
# [7] = tested on: Neuregulin-1 EGF-like domain; experiment: small molecules binding NRG1 EGF domain – biochemical, small-molecule microarray, 635 nm fluorescence, primary screen (AID 1081); conditions: higher = more signal;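 further: binding of the protein to compounds printed on small-molecule microarray slides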
# [8] = FRG1 expression reporter modulators in myotubes – cell-based, C2C12 myotubes, firefly/Renilla luciferase, luminescence, FRG1 inhibition for FSHD, primary screen (AID 1084); conditions: FRG1 promoter luciferase, higher = more signal, called active from +8 up or from −8 down
# [9] = small molecules captured by biotinylated probe aFST – biochemical, small-molecule microarray, fluorescence 635/667, stem cell growth factor project, primary screen (AID 1086); conditions: higher = more signal;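 further: score merges 667 nm fluorescence with signal-to-noise of each printed compound spot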
# [10] = binders of probe aHhip on microarray, primary screen, stem cell growth factor project, biochemical, small-molecule microarray, fluorescence 635/667 (AID 1087); conditions: higher = more signal;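 further: score merges spot fluorescence at 667nm with spot signal to noise ratio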
# [11] = tested on: PRMT1 (protein arginine N-methyltransferase 1); experiment: small molecules binding arginine methyltransferase PRMT1 – biochemical, small-molecule microarray, 635 nm fluorescence, primary screen (AID 1088); conditions: higher = more signal;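 further: binding of Prmt1 protein to compounds spotted on small-molecule microarray slides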
# [12] = growth effects on S. cerevisiae YJM789 – YJM789 clinical isolate, OD600, 24 h, basal, primary screen (AID 1089); conditions: higher = more signal, called active from +8 up or from −8 down;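 further: growth of clinical yeast isolate S. cerevisiae YJM 789 seeded 1000 cells per well; test concentration not given here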
# [13] = S. pombe growth modifiers, basal conditions – strain 972, OD600, 24 h, no modulator, primary screen (AID 1090);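 further: basal condition with compound alone and no growth modifier present; test concentration not given here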; conditions: S. pombe 972 growth, higher = more signal, called active from +8 up or from −8 down
# [14] = budding yeast growth modifiers under rapamycin – strain BY4716, OD600, 96 h, primary screen (AID 1091); further: test concentration not given here; conditions: S. cerevisiae BY4716 + rapamycin, higher = more signal, called active from +8 up or from −8 down
# [15] = molecular target: Torsin-1A-interacting protein 2 (Homo sapiens) (UniProt Q8NFQ8); experiment: small molecules binding lysate-expressed LULL1 – cell lysate, human LULL1 lysate, 635/667 nm fluorescence, primary screen (AID 1092); conditions: small-molecule microarray, hLULL1 lysate binding, 635 nm fluorescence; higher = more signal;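 further: probe is lysate of COS7 cells overexpressing human LULL1; score merges per-feature 667 nm fluorescence with signal-to-noise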
# Sequence of Torsin-1A-interacting protein 2 (Homo sapiens) (Q8NFQ8 whole entry, looked up): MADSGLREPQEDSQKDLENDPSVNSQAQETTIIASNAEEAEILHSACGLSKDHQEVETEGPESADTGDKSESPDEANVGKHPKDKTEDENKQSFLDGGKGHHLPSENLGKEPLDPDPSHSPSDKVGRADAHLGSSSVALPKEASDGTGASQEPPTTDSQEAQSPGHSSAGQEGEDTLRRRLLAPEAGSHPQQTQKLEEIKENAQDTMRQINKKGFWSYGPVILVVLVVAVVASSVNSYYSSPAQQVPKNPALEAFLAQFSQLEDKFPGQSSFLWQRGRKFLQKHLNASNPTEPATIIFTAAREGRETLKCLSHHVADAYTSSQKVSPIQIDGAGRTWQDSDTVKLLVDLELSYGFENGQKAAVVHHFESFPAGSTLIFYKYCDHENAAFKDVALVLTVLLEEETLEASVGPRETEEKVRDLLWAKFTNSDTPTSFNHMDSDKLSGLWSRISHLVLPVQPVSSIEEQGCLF
# [16] = optical density change of DRC41 E. coli – strain DRC41, OD650, 24 h, E. coli filamentation project, primary screen (AID 1093);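 further: MC1000 strain lacking acrAB efflux and sulA so SOS filamentation is blocked; test concentration not given here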; conditions: E. coli DRC41 growth, higher = more signal, called active from +8 up or from −8 down
# [17] = probe aLefty2 binding to arrayed compounds – biochemical, biotinylated probe, 635/667 nm fluorescence, primary screen (AID 1094); conditions: small-molecule microarray, higher = more signal;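 further: score merges spot fluorescence near 667 nm with spot signal-to-noise ratio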
# [18] = tested on: Noggin (protein binding on small-molecule microarray); experiment: small molecules binding Noggin protein – biochemical, 635/667 nm fluorescence, primary screen (AID 1095); conditions: 635 nm fluorescence, higher = more signal;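 further: score merges 667 nm feature fluorescence with signal to noise over triplicate slides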
# [19] = molecular target: Neurogenic locus notch homolog protein 3 (Homo sapiens) (UniProt Q9UM47); experiment: small molecules binding NOTCH3 protein – biochemical, 635/667 nm fluorescence, primary screen (AID 1096); conditions: small-molecule microarray, 635 nm fluorescence, higher = more signal
# [20] = probe aEGFR binding to arrayed compounds – biochemical, biotinylated probe, 635/667 nm fluorescence, primary screen (AID 1097); conditions: small-molecule microarray, higher = more signal;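 further: probe is a biotinylated anti-EGFR antibody binding compounds printed on slides; score combines fluorescence near 667 nm and signal to noise of each spot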
SMILES,composite z-score [1],composite z-score [2],composite z-score [3],composite z-score [4],composite z-score [5],composite z-score [6],composite z-score [7],z-score [8],composite z-score [9],composite z-score [10],composite z-score [11],z-score [12],z-score [13],z-score [14],composite z-score [15],z-score [16],composite z-score [17],composite z-score [18],composite z-score [19],composite z-score [20]
C[C@H]1C2[C@H](Cc3ccccc3)NC(=O)[C@]23C(=O)N[C@H](Cc2ccccc2)C(=O)N[C@@H](Cc2ccccc2)C(=O)NC/C=C\C/C=C/C3[C@@H]2O[C@]12C (stereo not given in full),-0.446,0.107,-0.147,0.388,0.155,-0.384,-0.199,-0.293 (inactive),-0.137,0.122,-0.0599,-0.371 (inactive),-0.246 (inactive),-0.639 (inactive),0.168,1.25 (inactive),-0.0882,-0.152,0.367,-0.113
COCCOC(=O)N1C(=O)[C@@]2(c3cc(C#CCNC(N)=O)ccc31)[C@H](C(=O)N1CCCCCCC1)[C@H]1C(=O)O[C@H](c3ccccc3)[C@H](c3ccccc3)N1[C@@H]2c1ccccc1OCCO,2.42,0.288,0.129,0.452,1.38,1.03,1.05,-0.556 (inactive),1.29,0.851,1.2,1.42 (inactive),-0.922 (inactive),3.58 (inactive),2.05,-0.698 (inactive),0.957,0.601,1.04,0.295
C=C[C@H](OC)[C@@H](OC(=O)Nc1ccc(SC)cc1)c1ccc(O)c(F)c1,-0.0125,-0.22,-0.0493,0.2,0.474,0.756,1.03,4.46 (inactive),-0.212,0.109,1.22,-1.83 (inactive),-1.68 (inactive),0.887 (inactive),2.96,1.48 (inactive),-0.0174,-0.0413,0.134,-0.12
COc1cccc([C@@H]2[C@@H](C)CC[C@H]3C(=O)N4[C@H](c5cccc(OC)c5)[C@@H](C)CC[C@H]4C(=O)N23)c1,-0.197,0.683,-0.0355,0.483,1.01,0.25,0.285,-1.21 (inactive),0.0794,-0.0994,0.606,-2.34 (inactive),-1.46 (inactive),-0.616 (inactive),0.474,0.368 (inactive),-0.138,0.603,1.05,-0.0082
C[C@@H]1CC[C@H]2C(=O)N3[C@@H](CC[C@@H](C)[C@@H]3c3cccc(N4CCOCC4)c3)C(=O)N2[C@H]1c1cccc(Br)c1,-0.0356,0.237,-0.108,0.528,0.263,0.942,0.987,-0.649 (inactive),0.166,0.0373,0.969,-0.586 (inactive),-3.26 (inactive),-1.19 (inactive),1.6,0.732 (inactive),0.075,0.964,0.981,0.161
C=CCNC(=O)[C@@H]1[C@H]2C(=O)O[C@H](c3ccccc3)[C@H](c3ccccc3)N2[C@H](c2ccc(OCCO)cc2)[C@@]12C(=O)N(C(=O)OCCOC)c1ccc(C#CC3(O)CCCCCC3)cc12,1.33,1.16,0.126,0.552,1.42,0.508,1.03,0.132 (inactive),0.624,-0.322,1.56,-1.05 (inactive),-1.64 (inactive),3.24 (inactive),1.6,2.89 (inactive),0.505,0.205,0.955,0.108
CC(C)C[C@@H]1NC(=O)[C@H](CC(C)C)NC(=O)[C@@]23C(=O)N[C@@H](Cc4ccccc4)C2[C@H](C)[C@@]2(C)O[C@H]2C3/C=C/CC/C=C/CNC1=O (stereo not given in full),-0.3,-0.135,-0.0805,0.278,0.242,0.603,1,-0.298 (inactive),0.0226,-0.201,1.54,-0.833 (inactive),-2.66 (inactive),-1.74 (inactive),2.01,0.194 (inactive),-0.26,0.413,1.08,-0.0697
C=CC[C@]1(C(=O)O)N=C(c2ccc(OCCCO)cc2)O[C@H]1c1ccccc1,1.03,-0.269,-0.0985,-0.2,-0.0704,1.87,1.12,0.197 (inactive),0.0226,-0.169,0.707,-0.435 (inactive),-2.83 (inactive),-1.08 (inactive),3.29,0.597 (inactive),-0.0199,-1.1,-0.888,-0.0936
CO[C@H]1O[C@H](CO)[C@@H](OC(=O)Nc2ccccc2)[C@H](OC(=O)Nc2ccc3c(c2)OCO3)[C@@H]1OC(=O)Nc1ccc2c(c1)OCO2,0.304,1.66,-0.0784,0.158,0.288,1.77,1.29,2.25 (inactive),0.474,-0.191,1.53,0.058 (inactive),-0.1 (inactive),3.14 (inactive),2.62,1.67 (inactive),-0.0591,-0.0087,0.845,-0.117
